Activity calls are given as the source filed them.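 The calls were made as follows, unless noted: active = visually confirmed hit in the image check and inhibition above 20%; inconclusive = visually confirmed hit but inhibition not above 20%; inactive = no visual hit in the image check.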
Key:
[1] = inhibitors of TNFa-induced NFkB p65 translocation, primary screen, imaging, HUVEC, MLSMR starter and 10KST1 sets (AID 438;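 active = inhibition above 20% together with a positive visual image hit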;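 also: compound added about 3h40 before a 20 min TNFalpha stimulation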;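 as to inhibition: signal is the nuclear over cytoplasmic p65 intensity ratio per well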); conditions: HUVEC TNFa-induced p65 nuclear translocation; cell count: measured here: nuclei count (cytotoxicity indicator), at 2.08 µM; inhibition: at 2 µM, stronger effect = higher value, 0% TNFa-plus-vehicle, 100% no-TNFa wells
[2] = reduction of polyQ htt aggregates in cells – imaging, exon1htt(103Q)mCFP cells, high-content imaging, primary screen (AID 483;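 active = visual image review flags a hit and inhibition of aggregation exceeds 20%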;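 also: compound exposure lasted 3 days before fixation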;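 as to nuclei count: percent of the per-plate median nuclei count of sample wells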); conditions: exon1htt(103Q)mCFP cell line, aggregate imaging, at 2 µM; inhibition of aggregation: stronger effect = higher value; nuclei count: measured here: cell count, toxicity
[3] = endothelial E-selectin expression blockers – imaging, HUVEC, immunofluorescence, MLSMR starter and 10KST1 sets, primary screen (AID 487); conditions: HUVEC TNFalpha-induced E-selectin immunofluorescence imaging, at 2 µM; inhibition: stronger effect = higher value; nuclei count: measured here: cell number, toxicity;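 as to inhibition: signal is fraction of cell area covered by stained E-selectin grains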;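 as to nuclei count: 100% = median nuclei count of all wells on the same plate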
[4] = molecular target: Voltage-gated potassium channel subunit beta-2 (Rattus norvegicus) (UniProt P62483); experiment: inhibitors of rat Kvbeta2 reductase activity – biochemical, NADPH fluorescence, primary screen (AID 622;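 active = fluorescence slope higher than the sample average by over 3 SD, cut at about -0.22 in these data, passing the limit was not always enough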;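 also: slope of raw intensity against log time taken from 70 to 1610 s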); conditions: recombinant KvBeta, 4-cyanobenzaldehyde reduction, at 10 µM, stronger effect = higher value
[5] = molecular target: Voltage-gated potassium channel subunit beta-2 (Rattus norvegicus) (UniProt P62483); experiment: enhancers of rat Kvbeta2 NADPH turnover – biochemical, NADPH fluorescence, primary screen (AID 623;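 active = NADPH fluorescence slope more negative than the mean of all samples by about 3 SD, 99.7% confidence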;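 also: fluorescence intensity change per second fitted from 20 to 320 s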); conditions: Recombinant KvBeta, NADPH fluorescence decrease slope, 10 min; at 10 µM; stronger effect = lower value
[6] = molecular target: Alpha-2C adrenergic receptor (Homo sapiens) (UniProt P18825); experiment: compounds altering alpha2C-coupled GIRK flux – cell-based, HEK293 alpha2C/GIRK1/2, thallium flux, primary screen (AID 624;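 active = fluorescence slope after compound addition differing from the mean of all screened samples at 99.7% confidence, in either direction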;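 also: slope of fluorescence ratio to pre-addition baseline per second over 15 to 24 s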); conditions: thallium flux BTC fluorescence, at 10 µM, actives lie on both sides
[7] = blockers of RIG-like receptor reporter activation – cell-based, Sendai virus stimulus, luciferase, 10K MLSCN set, TLR/RLR signaling modifier project, primary screen (AID 602276;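 active = inhibition at or above 50% at 10 µM; inactive = inhibition below 50%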;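 also: firefly luciferase from ISG56 promoter only with Renilla not read in this screen; 0% = Sendai virus plus DMSO and 100% = medium plus DMSO without virus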); conditions: HEK293 RL24 IRF3 luciferase reporter, at 10 µM, stronger effect = higher value
[8] = TLR3 IRF3 reporter activation blockers – cell-based, poly I:C stimulus, luciferase, 10K MLSCN set, primary screen (AID 602277;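 active = inhibition of the reporter signal at or above 50%; inactive = inhibition below 50%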); conditions: HEK293-TLR3 RL24 IRF3 luciferase reporter, at 10 µM, stronger effect = higher value

Voltage-gated potassium channel subunit beta-2 (Rattus norvegicus), sequence (P62483 whole entry, looked up): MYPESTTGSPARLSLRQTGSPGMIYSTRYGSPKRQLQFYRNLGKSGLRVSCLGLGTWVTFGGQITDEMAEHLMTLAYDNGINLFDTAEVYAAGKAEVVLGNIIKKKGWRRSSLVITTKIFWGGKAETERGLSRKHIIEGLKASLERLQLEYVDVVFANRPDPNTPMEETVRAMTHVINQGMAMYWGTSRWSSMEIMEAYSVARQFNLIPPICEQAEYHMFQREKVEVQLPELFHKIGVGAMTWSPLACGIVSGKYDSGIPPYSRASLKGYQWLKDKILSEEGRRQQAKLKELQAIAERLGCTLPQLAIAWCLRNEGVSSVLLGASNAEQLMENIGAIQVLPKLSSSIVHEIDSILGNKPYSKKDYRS
Alpha-2C adrenergic receptor (Homo sapiens), sequence (P18825 whole entry, looked up): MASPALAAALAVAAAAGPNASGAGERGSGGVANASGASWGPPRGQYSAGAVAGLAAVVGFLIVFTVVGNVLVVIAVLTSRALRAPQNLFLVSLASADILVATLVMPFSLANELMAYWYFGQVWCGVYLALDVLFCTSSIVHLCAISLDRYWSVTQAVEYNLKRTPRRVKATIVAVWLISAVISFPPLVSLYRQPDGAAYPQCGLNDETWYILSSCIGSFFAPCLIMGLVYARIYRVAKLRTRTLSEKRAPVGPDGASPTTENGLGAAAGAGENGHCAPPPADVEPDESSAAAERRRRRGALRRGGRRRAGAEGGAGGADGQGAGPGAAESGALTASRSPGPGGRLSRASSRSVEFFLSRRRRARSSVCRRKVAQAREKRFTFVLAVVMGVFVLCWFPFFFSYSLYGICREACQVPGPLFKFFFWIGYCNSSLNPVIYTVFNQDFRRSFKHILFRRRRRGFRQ

SMILES | cell count [1] | inhibition [1] | inhibition of aggregation [2] | nuclei count [2] | inhibition [3] | nuclei count [3] | fluorescence slope [4] | NADPH fluorescence slope [5] | slope [6] | inhibition [7] | inhibition [8]
COC(=O)Cc1c(C)nc2nc[nH]n2c1=O | 648 | -6% (inactive) | 2.1% (inactive) | 103% | -21.9% (inactive) | 104% | -0.313 (inactive) | -4e-05 (inactive) | 0.0059 (inactive) | 8.47% (inactive) | 13.4% (inactive)
COc1ccc(-c2nc(CS(=O)CC(=O)NCc3ccccn3)c(C)o2)cc1 (stereo not drawn) | 518 | 1.9% (inactive) | -23.1% (inactive) | 104% | -25.4% (inactive) | 99.7% | -0.527 (inactive) | -1.1e-05 (inactive) | 0.00839 (inactive) | 44.5% (inactive) | 9.92% (inactive)
O=C(NCCOC(=O)C1COc2ccccc2O1)C1COc2ccccc2O1 (stereo not drawn) | 357 | -2.1% (inactive) | -2% (inactive) | 106% | -99.1% (inactive) | 128% | -0.48 (inactive) | -3.8e-05 (inactive) | 0.00608 (inactive) | -2.25% (inactive) | 19.3% (inactive)
CCCCn1c(CN2CCN(c3ccccc3)CC2)nc2c1c(=O)n(C)c(=O)n2C | 702 | -11.5% (inactive) | -3.7% (inactive) | 90.6% | -17.7% (inactive) | 117% | -0.542 (inactive) | -4.7e-05 (inactive) | 0.00817 (inactive) | 1.46% (inactive) | -8.66% (inactive)
COc1ccc(N(C(=O)c2ccco2)C(C(=O)NC2CCCC2)c2ccc(N(C)C)cc2)cc1OC (stereo not drawn) | 596 | -18.8% (inactive) | -35.5% (inactive) | 116% | -96.5% (inactive) | 109% | -0.48 (inactive) | 3.2e-05 (inactive) | 0.00496 (inactive) | 3.23% (inactive) | 27.3% (inactive)
Cn1c(=O)c(=O)n(C)c2cc(S(=O)(=O)Nc3ccc4c(c3)OCCO4)ccc21 | 354 | -1.2% (inactive) | -18.4% (inactive) | 106% | -21.4% (inactive) | 108% | -0.421 (inactive) | -5.4e-05 (inactive) | 0.00519 (inactive) | 45.1% (inactive) | 35.8% (inactive)
CCC1CCCCN1C(=O)C1CC(c2cc(Cl)c(OC)cc2OC)=NO1 (stereo not drawn) | 411 | 6.8% (inactive) | 1.6% (inactive) | 108% | -8.7% (inactive) | 168% | -0.504 (inactive) | 2e-05 (inactive) | 0.00725 (inactive) | -1.49% (inactive) | -30.3% (inactive)
CCCc1nnc2n1N=C(c1ccc(OC)c(OC)c1)CS2 | 321 | -12.4% (inactive) | -0.1% (inactive) | 83.3% | 12.3% (inactive) | 99.3% | -0.584 (inactive) | -5.6e-05 (inactive) | 0.00347 (inactive) | 16.9% (inactive) | 37.3% (inactive)
COc1ccc2c(CC(=O)Nc3ccc(OC)c(NS(=O)(=O)c4ccc(F)cc4)c3)coc2c1 | 403 | -1.4% (inactive) | 2.9% (inactive) | 116% | -29.3% (inactive) | 100% | -0.275 (inactive) | -8.3e-06 (inactive) | 0.00715 (inactive) | 9% (inactive) | 18.5% (inactive)
Cc1csc(SCCn2c(N3CCCC3)nc3c2c(=O)[nH]c(=O)n3C)n1 | 445 | 53.9% (active) | -7.1% (inactive) | 110% | -26.1% (inactive) | 127% | -0.38 (inactive) | -3.1e-05 (inactive) | 0.00532 (inactive) | 1.74% (inactive) | 16.5% (inactive)
CC(=O)c1ccccc1NS(=O)(=O)c1c(C)nn(-c2ccccc2)c1C | 580 | -2.4% (inactive) | 2.3% (inactive) | 113% | -74.1% (inactive) | 92.7% | -0.308 (inactive) | -5e-05 (inactive) | 0.00448 (inactive) | -4.38% (inactive) | 98.9% (active)
COc1cccc(NC(=O)C2CCCN2C(=O)Nc2cccc(F)c2)c1 (stereo not drawn) | 584 | -15.1% (inactive) | -3.6% (inactive) | 86.9% | -62.2% (inactive) | 111% | -0.512 (inactive) | -5.6e-05 (inactive) | 0.00468 (inactive) | 9.51% (inactive) | 8.88% (inactive)
C=CCn1c(SCC(=O)Nc2ccccc2OC)nnc1-c1ccccn1 | 684 | 9.1% (inactive) | 32.8% (inactive) | 65.8% | -6.9% (inactive) | 113% | -0.344 (inactive) | -2.6e-05 (inactive) | 0.0051 (inactive) | 7.11% (inactive) | 18.2% (inactive)

— PubChem BioAssay
